Test results taken from PubChem BioAssay AID504766 (The Scripps Research Institute Molecular Screening Center, 2011).
Out of some 340,000 compounds screened, about 3,400 (1%) were called active. For the sample, actives were picked, then their nearest neighbours and some compounds at random. Unmarked numbers belong to inactive results.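 How the source made its calls: active means inhibition above the mean over all tested compounds plus 3 SD (cut at about 4.2% in these data); inactive means the rest.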

molecular target: Nuclear receptor subfamily 0 group B member 1 (Homo sapiens) (UniProt P51843); assay: relief of DAX1 transcriptional repression – cell-based, HEK293, Gal4-DAX1, luciferase luminescence, primary screen (AID 504766); conditions: HEK293 Gal4-DAX1 luciferase reporter, at 6.75 µM, hits give high values;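 further: 0% = DAX1-transfected cells with DMSO and 100% = empty-vector control cells with DMSO; inhibition shows as a rise in luminescence from relieved DAX1 repression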
Sequence (P51843 207-470 limits assumed): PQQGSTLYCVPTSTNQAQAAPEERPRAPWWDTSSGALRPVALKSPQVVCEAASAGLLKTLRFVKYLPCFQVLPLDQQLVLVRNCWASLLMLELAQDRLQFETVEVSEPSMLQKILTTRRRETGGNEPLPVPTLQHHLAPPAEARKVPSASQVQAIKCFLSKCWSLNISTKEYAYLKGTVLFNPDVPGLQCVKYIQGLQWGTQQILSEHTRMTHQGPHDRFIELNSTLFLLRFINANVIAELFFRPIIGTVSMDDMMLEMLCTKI

Row | Compound | inhibition
1 | COC(=O)C1=C(c2ccc3ccccc3c2)C[C@@H]2CC[C@H]1N2C(=O)NCCO | -0.02%
2 | O=C(CCC(=O)N1C[C@H]2C[C@@H](C1)c1cccc(=O)n1C2)NCc1ccccc1C(F)(F)F | 0.36%
3 | COc1ccc(-c2nn(CCC#N)cc2C(=O)O)cc1 | 0.78%
4 | N=c1ccccn1Cc1ccccc1 | 4.71% (active)
5 | CN(C)c1nc(N(C)C)nc(N(C#N)CCCl)n1 | -0.78%
6 | CCC(C)n1c(O)c(/C=N/Nc2nc3c(c(=O)n(C)c(=O)n3C)n2C)c(=O)[nH]c1=S (stereo not given) | 4.71% (active)
7 | CC1C(=O)OC2CCN3CC=C(COC(=O)C(C)(O)C1(C)O)C23 (stereo not given) | 6.45% (active)
8 | Cc1nc2ccccn2c1P(=S)(N1CCCCC1)N1CCCCC1 | -0.88%
9 | Fc1ccc(C2N3CCCN23)cc1 (stereo not given) | 6.8% (active)
10 | C[C@]12CC[C@H](O)CC1=C([N+](=O)[O-])CC1C2CC[C@@]2(C)C1CC[C@@H]2O (stereo not given in full) | 0.51%
11 | O=C1NC(=O)C(CCOc2ccccc2)(CCc2ccccc2)C(=O)N1 | -0.23%
12 | Cc1cccc(NC(=O)N2CC3CC(C2)c2cccc(=O)n2C3)c1 (stereo not given) | -0.11%
13 | COc1cc2nc(N3CCN(C(=O)[C@@H]4CCCO4)CC3)nc(N)c2cc1OC | -1.49%
14 | O=C(c1ccccc1[N+](=O)[O-])N1CCC2(CC1)OCCO2 | 5.98% (active)
15 | COC(=O)C1=C(c2cccc(OCc3ccccc3)c2)C[C@@H]2CC[C@H]1N2C(=O)NCc1ccc(Br)cc1 | -1.05%
16 | C=Cn1ccnc1P(=S)(c1cc(N(CC)CC)ns1)c1nccn1C=C | 0.78%
17 | COC(=O)C1=C(c2ccc(F)cc2F)C[C@@H]2CC[C@H]1N2C(=O)NC1CC1 | 1.3%
18 | CC(=O)OC1C2(CC3N4C(=O)C5(CO)SSC4(CC31O)C(=O)N5C)OC(C)C(C)(C)C2=O (stereo not given) | -6.61%
19 | O=C(c1cc(-c2ccncc2)nc2ccccc12)N1CCC2(CC1)OCCO2 | 1.03%
20 | O=C(NCC1=C(c2ccc3ccccc3c2)C[C@@H]2CC[C@H]1N2Cc1ccco1)c1cccs1 | 0.9%
21 | O=C(c1cc(S(=O)(=O)N2CCOCC2)ccc1F)N1CCC2(CC1)OCCO2 | 0.34%
22 | O=C(N/N=C/c1c(O)n(Cc2ccccc2)c(=O)[nH]c1=O)c1ccccc1 | 0.57%
23 | CNCC(O)c1cc(F)c(OCc2ccccc2)c(OCc2ccccc2)c1F (stereo not given) | -0.1%
24 | Cc1ccc(OC(=O)N(C)C[C@@H]2OCc3cnnn3CCCC(=O)N([C@H](C)CO)C[C@@H]2C)cc1 | 1.2%
25 | CN(C)CC1CCCCC1OC(=O)c1ccc(Cl)c(Cl)c1 (stereo not given) | 1.17%
26 | CCC(=NCc1ccco1)c1c(O)n(Cc2ccccc2)c(=O)[nH]c1=O | -0.6%
27 | CC(C(=O)Nc1ccc(Cl)cc1Cl)N1CC=C(c2ccccc2)CC1 (stereo not given) | 0.95%
28 | CC(=CCOc1ccc2ccc(=O)oc2c1)C1=CC(=O)C(C)(C)O1 | -1.41%
29 | CC/C(=N\NC(=O)c1ccccc1O)c1c(O)n(Cc2ccccc2)c(=O)[nH]c1=O | 4.6% (active)
30 | CN1CCc2cc3c(cc2[C@H]1[C@@H]1OC(=O)c2c1ccc1c2OCO1)OCO3 | 1.17%
